This note sets out measurements from PubChem BioAssay (NCATS).

Each structure is given as a SMILES string.

A short description of this assay: qHTS profiling of the MIPE4 collection as inhibitors of Plasmodium falciparum (HB3) proliferation (AID 743347).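 Further: plate controls were DMSO vehicle wells for no effect and artemisinin wells for full effect.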 To be noted: P. falciparum HB3 in erythrocytes, SYBR Green DNA, 72 h; at 28.5 µM (top of the series) unless noted. The source says:
Plasmodium falciparum is a virulent malarial parasite that kills 1-2 million people worldwide each year. Transmitted by mosquitoes, the sporozoite form of the parasite enters the blood stream to infect hepatocytes, where they become merozoites that infect red blood cells (erythrocytes). Within erythrocytes, merozoites begin a […] cycle of growth and division, after which the parasite is released to infect new red blood cells. Gametocytes, which form within erythrocytes as well, circulate in the bloodstream and are ingested by the mosquito, thereby completing the life cycle. To profile malarial isolates for differential chemical responses and to identify inhibitors of malarial growth, an assay that measures P. falciparum growth and replication within erythrocytes was employed. This assay uses a DNA binding fluorescent dye (SYBR Green) to detect parasite DNA following cell lysis. Because mature erythrocytes lack DNA, only Plasmodium-derived DNA is detected.
The SYBR Green viability assay was adapted from a method described previously (Plouffe et al., 2008). For screening 3 ul culture medium was dispensed into 1536 well black clear bottom plates (Aurora Biotechnologies) using a Multidrop Combi (Thermo Fisher Scientific Inc.), 23 nL compounds in DMSO were added by a pin tool (Kalypsys), and 5 ul of erythrocytes infected with P. falciparum (0.3% parasitemia, 2.5% hematocrit final concentration) were added. The plates were incubated at 37 C in a humidified incubator in 5% CO2 for 72 h, and 2 ul lysis buffer (20 mM Tris HCl, 10 mM EDTA, 0.16% saponin, 1.6% triton X, 10X SYBR Green I supplied as 10,000X […] by Invitrogen) was added to each well. The plates were mixed for 25 sec with gentle shaking and incubated overnight at room temperature in the dark. The following morning, fluorescence intensity at 485(14) nm excitation and 535(25) nm emission wavelengths was measured on an EnVision (Perkin Elmer) plate reader. Plate reads were normalized relative to the control inhibitor (0.29 uM artemisinin) and vehicle (DMSO) wells present on each plate and then corrected by an algorithm using vehicle-only control plates at the beginning and end of the compound plate stack.
A general note: In qHTS, concentration-response curves come from the screen itself.
Turning to `Nc1ccn(C[C@@H](CO)OCP(=O)(O)O)c(=O)n1`, the growth, % of control was 81.6% [at 9.64 µM].

`CC(=O)CC(c1ccccc1)c1c(O)c2ccccc2oc1=O` (centres undefined) gave a growth, % of control of 84.4%.

Molecule `CC(C)c1cccc(C(C)C)c1O` had a growth, % of control of 103%.

Take `CN1C(=O)COc2c(C(=O)NC3CN4CCC3CC4)cc(Cl)cc21` (centres undefined): the growth, % of control turned out to be 86.6%.

`COCCCOc1ccnc(CS(=O)c2nc3ccccc3[nH]2)c1C` (centres undefined) returned a growth, % of control of 83.7%.

Molecule `CC(C)[C@H](N)C(=O)OCCOCn1cnc2c(=O)[nH]c(N)nc21` came in with a growth, % of control of 102%.

In the case of `Cn1c(=O)c2[nH]cnc2n(C)c1=O`, the growth, % of control was determined as 96.9%.

`CCC1(c2ccc(N)cc2)CCC(=O)NC1=O` (centres undefined) showed a growth, % of control of 101%.

Molecule `CC(C)OC(=O)OCOP(=O)(CO[C@H](C)Cn1cnc2c(N)ncnc21)OCOC(=O)OC(C)C` registered a growth, % of control of 345%.

In turn, `C[C@]12CC[C@@H]3c4ccc(OC(=O)N(CCCl)CCCl)cc4CC[C@H]3[C@@H]1CC[C@@H]2OP(=O)(O)O` returned a growth, % of control of 47.6%.

Molecule `CN1C(=O)CCS(=O)(=O)C1c1ccc(Cl)cc1` (centres undefined) registered a growth, % of control of 109%.

`O=P1(N(CCCl)CCCl)NCCCO1` (centres undefined) gave a growth, % of control of 65.9%.

Molecule `O=C(O)CCCc1ccc(N(CCCl)CCCl)cc1` returned a growth, % of control of 54.2%.

Consider `O=c1[nH]cnc2[nH]ncc12`, for which the growth, % of control was determined as 93.3%.

For `Cc1onc(-c2ccccc2)c1C(=O)N[C@@H]1C(=O)N2[C@@H](C(=O)O)C(C)(C)S[C@@H]12`, the growth, % of control was determined as 82.7%.

On to `CCOC(=O)C1=C[C@@H](OC(CC)CC)[C@H](NC(C)=O)[C@@H](N)C1`, for which the growth, % of control worked out at 98.6%.

`CC(NC(C)(C)C)C(=O)c1cccc(Cl)c1` (centres undefined) came in with a growth, % of control of 7.91%.

As to `C[C@](O)(CS(=O)(=O)c1ccc(F)cc1)C(=O)Nc1ccc(C#N)c(C(F)(F)F)c1`, the growth, % of control is 27.8%.

For the molecule `CC[N+](CC)(CC)CCOc1cccc(OCC[N+](CC)(CC)CC)c1OCC[N+](CC)(CC)CC`, the growth, % of control was 111%.

With `O=P(O)(O)C(O)(Cn1ccnc1)P(=O)(O)O`, the growth, % of control was determined as 72.4% [at 9.64 µM].

Take `CC(C)N(CCC(C(N)=O)(c1ccccc1)c1ccccn1)C(C)C` (centres undefined): the growth, % of control was found to be 95.7%.

Consider `C[C@]12CCC(=O)C=C1CC[C@@H]1[C@H]3CC[C@](C)(O)[C@@]3(C)CC[C@@H]12`, for which the growth, % of control stood at 84.5% [at 57.5 µM].

`COc1cc(OC)c(OC)cc1C=O` displayed a growth, % of control of 102%.

The molecule `C[C@]12CC[C@H]3[C@@H](CC[C@@]45O[C@H]4C(O)=C(C#N)C[C@]35C)[C@H]1CC[C@H]2O` showed a growth, % of control of 90.1%.
